Consider 40 compounds from PubChem BioAssay (NCI).

The panel holds about 83,000 compounds, 20% with a hit somewhere; the sample as a whole holds those more often.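 48-hour exposure, single concentration, 96-well plates; percent growth endpoint where 0 means no net growth. Active: below 10.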 The source made the active and inactive calls.

The experiment relates to U251 CNS. Put plainly: NCI-60 one-dose screen, 48 h (100 = growth as untreated, 0 = no growth, -100 = all killed). Conditions: 10 µM unless noted.
On to `FC(F)(F)c1cc(-c2nnc3n2N=C(N2CCCC2)CS3)cc(C(F)(F)F)c1`, for which the growth is 37.6% (inactive).

Regarding `Clc1ccc(C2=NN(c3ccc(Cl)cc3)C(c3cccc(Nc4ccnc5cc(Cl)ccc45)c3)C2)cc1` (stereo not given), the growth is 76.8% (inactive).

As for `C=CCN(/C=C/CN(CC=C)CC=C)CC=C`, the growth was 97.3% (inactive).

As for `COc1ccc(-c2nnc3c4[nH]cnc4ncn23)c(OC)c1`, the growth was 41.1% (inactive).

Consider `Cc1ccc(S(=O)(=O)NCCN2c3nc4ccccc4cc3Sc3cc4ccccc4nc32)cc1`, for which the growth is 34.4% (inactive).

Consider `O=C(CNC(=O)c1cccc2ccccc12)Nc1ccccc1Oc1cccc(O)c1`, for which the growth is 14.3% [5 µM] (inactive).

As for `COc1ccc2c(=O)c(OC)c(-c3cc(OC)c(OC)c(OC)c3)oc2c1`, the growth was 96.1% (inactive).

For the compound `COc1cnc2c(c1)C(=O)c1c-2n(CCCN2CCC(O)CC2)c(=O)c2cc(F)ccc12`, the growth is -28.4% (active).

For the compound `O=C(/C=C/c1c(-c2ccccc2)[nH]c2ccccc12)S(=O)(=O)c1ccccc1`, the growth is 76.5% (inactive).

Turning to `O=C(Nc1nc2c(C(F)(F)F)cccc2s1)c1cc(Cl)ccc1O`, the growth was 3.11% (active).

Consider `CCN(CC)CCOCC[C@H]1CC[C@H]2[C@@H]3[C@H](C)Cc4cc(OS(N)(=O)=O)ccc4[C@H]3CC[C@]12C`, for which the growth is -71% (active).

Regarding `NS(=O)(=O)c1ccc(N2CC(c3nc4ccccc4[nH]3)CC2=O)cc1` (stereo not given), the growth is 99.7% (inactive).

With `COc1cnc2c(c1)C(=O)c1c-2n(CCCN2CCCC2)c(=O)c2cc(F)ccc12`, the growth was -19% (active).

On to `COc1ccc(-n2cnc3cc(C(=O)N4CCCCC4)ccc32)cc1`, for which the growth was 96.6% (inactive).

`COc1cc(-c2n[nH]nc2-c2ccccn2)cc(OC)c1OC`: the growth was 106% (inactive).

Take `COc1cc(C2=NN(C=O)C(c3cccc(Nc4ccnc5cc(Cl)ccc45)c3)C2)cc(OC)c1OC` (stereo not given): the growth was 66.8% (inactive).

For `Cc1sc2nc(NCc3ccccc3)[nH]c(=O)c2c1C`, the growth is 30.8% (inactive).

On to `CC(=O)N1N=C(c2ccc(Nc3nc(NCCO)nc(NCCO)n3)cc2)CC1c1ccc(Cl)cc1` (stereo not given), for which the growth was 94.3% (inactive).

With `COc1ccc(N2CCN(CC(=O)N3CCN(c4nnc(-c5ccc(Cl)cc5)c(-c5ccc(Cl)cc5)n4)CC3)CC2)cc1`, the growth was 52.3% (inactive).

With `C1CCC(C(CC2CCCCN2)C2CCCCC2)CC1` (stereo not given), the growth was -61.3% (active).

For `Cc1cc2c(cc1C)[n+](Cc1ccc3ccccc3c1)cn2Cc1ccc2ccccc2c1`, the growth was -91.6% (active).

Take `COc1ccc(Oc2ccccc2NC(=O)CNC(=O)c2cccc3ccccc23)cc1`: the growth is 16.9% [5 µM] (inactive).

In the case of `COc1cccc(N2CCN(CC(=O)N3CCN(c4nnc(-c5ccc(Cl)cc5)c(-c5ccc(Cl)cc5)n4)CC3)CC2)c1`, the growth was 65.7% (inactive).

As for `CC(=O)N1N=C(c2ccc3c(c2)OCO3)CC1c1c(C)nn(-c2ccccc2)c1N(C)Cc1ccccc1` (stereo not given), the growth is 72.3% (inactive).

Turning to `COc1ccc(C(=O)/C=C/c2cccc(Nc3ccnc4cc(Cl)ccc34)c2)cc1`, the growth was 8.83% (active).

For `COc1cc(C2CC(C3C(=O)N(C)C(=O)N(C)C3=O)=NN2c2cc(Cl)cc(Cl)c2)cc(OC)c1OC` (stereo not given), the growth is 92.5% (inactive).

On to `O=C1NC(=O)/C(=C\c2ccco2)S1`, for which the growth is 101% (inactive).

Consider `COc1ccc2nc(-c3ccc(Cl)cc3)cc(-c3nnc(SCC(=O)Nc4ccc(C(C)=O)cc4)n3-c3ccccc3)c2c1`, for which the growth was 101% (inactive).

For `O=C(CNC(=O)c1cccc2ccccc12)Nc1ccccc1Cc1ccccc1`, the growth is 24.3% [5 µM] (inactive).

With `CCCCc1n(Cc2ccc3ccccc3c2)cc[n+]1Cc1ccc2ccccc2c1`, the growth was -46.5% (active).

With `COc1cc(C2CC(C3C(=O)N(C)C(=O)N(C)C3=O)=NN2C=O)cc(OC)c1OC` (stereo not given), the growth was 96.3% (inactive).

Turning to `Nc1ncnc2c1CN(Cc1ccccc1)CC2`, the growth is 101% (inactive).

As for `CCOC(=O)c1sc(NC(=O)COc2cccc(/C=C3\Cc4ccc(Cl)cc4C3=O)c2)nc1C`, the growth is 99.4% (inactive).

Turning to `COC(=O)[C@H](CCCCNC(=O)OCc1ccccc1)NC(=O)[C@@H](NC(=O)Nc1cc(C(F)(F)F)cc(C(F)(F)F)c1)C(C)C`, the growth was -88% [100 µM] (active).

Turning to `CCN(CC)c1ccc(C(=C2C=CC(=[N+](CC)Cc3cccc(S(=O)(=O)O)c3)C=C2)c2ccc(N(CC)Cc3cccc(S(=O)(=O)O)c3)cc2)cc1`, the growth is 20.8% (inactive).

In the case of `O=C(CNC(=O)c1cccc2ccccc12)Nc1ccccc1Oc1ccc(O)cc1`, the growth is 20.8% [5 µM] (inactive).

In the case of `COc1cc(C(=O)/C=C/c2cccc(Nc3ccnc4cc(Cl)ccc34)c2)cc(OC)c1OC`, the growth was -90.9% (active).

Take `CN1C(=O)C(C2=NN(C=O)C(c3ccc(F)cc3)C2)C(=O)N(C)C1=O` (stereo not given): the growth was 92.3% (inactive).

With `O=CN1N=C(c2ccc(Nc3ccnc4cc(Cl)ccc34)cc2)CC1c1ccc(Cl)cc1` (stereo not given), the growth was 27.6% (inactive).

Consider `COc1cccc(-c2nc3cc(NC(=O)c4ccc(Cl)c(C#N)c4)ccc3o2)c1`, for which the growth is -12.9% (active).
